Data taken from ChEMBL document CHEMBL4513216, “Probing the Open Global Health Chemical Diversity Library for Multistage-Active Starting Points for Next-Generation Antimalarials” (ACS Infect Dis, 2020).
Out of some 69,000 compounds screened, about 8,600 (12%) showed an effect of 50% or more. This excerpt belongs to a sample that is enriched for strong results.

The molecules below were run on Plasmodium berghei (assay: Screen against P. berghei liver stage (PbLuc), transformed with Luciferase, at 10uM). Conditions: tested at 10 uM.
Assay type: functional, HepG2

Row | SMILES | INHIBITION
1 | Cc1cccc2c1nc1n2[C@@H](CNC(=O)C2CCOCC2)COC1 | 43.4%
2 | c1ccc(CCCN2CC(n3cccn3)C2)cc1 | -5.81%
3 | O=C(NCC1CC1)c1cc(C2CC2)nc2onc(C3CCCNC3)c12 (stereo not given) | -3.11%
4 | COCCn1cc(NC(=O)NC(C)Cc2c(F)cccc2F)cn1 (stereo not given) | 15.3%
5 | O=C(C1CCCc2[nH]ncc21)N1CCCCCC1 (stereo not given) | 46.6%
6 | CCNC(=O)CCC(=O)NCC1(O)CCC(C(C)(C)C)CC1 (stereo not given) | -23.8%
7 | CC(C)N1CCC(C(=O)N2CCCN(c3ccccc3)CC2)CC1 | 33.9%
8 | COc1ccc(Cc2nc3c([nH]2)CC(C)(C)CNC3=O)c(OC)c1 | 16.8%
9 | CC(CNC(=O)N(C)Cc1ccco1)N1CCc2sccc2C1 (stereo not given) | 11.4%
10 | O=C(c1cc(Cl)c[nH]1)N1CCN(CCc2ccccn2)CC1 | 9.79%
11 | COCCNC(=O)NCc1cc(-c2ccncc2)n(C2CCCC2)n1 | 26.4%
12 | Cc1noc(C)c1CN1CCCC1c1c(C)nn(C)c1Cl (stereo not given) | -16%
13 | CC1CCN(S(=O)(=O)N2Cc3ccccc3C[C@H]2C(N)=O)CC1 | 43.2%
14 | O=C(Cc1ccon1)N1CCN(c2ccc(F)cc2Cl)CC1 | 50%
15 | CSC(C)(C)CNC(=O)NC1CCN(CC(F)F)CC1 | 33.7%
16 | O=C(c1c[nH]cn1)N1CCC(F)(F)C2(CCN(c3ccccn3)C2)C1 (stereo not given) | 34.6%
17 | Cc1ccc2nc(-c3nc4c([nH]3)CCCNC4=O)cn2c1 | -87.9%
18 | Cc1c(NC(=O)c2ncn[nH]2)cccc1C(=O)NC(C)(C)C | 59.5%
19 | CCC(C(=O)NCC1=CCN(C)CC1)c1ccccc1 (stereo not given) | 8.7%
20 | COC(=O)CC1CCN(C(=O)c2ccc(-n3nnnc3C)cc2)CC1 | 27%
21 | Cn1ccnc1CN1CCN2C[C@H](OCc3ccccc3)C[C@H]2C1 | -25.2%
22 | COCc1ncn2c1CN(C(=O)Nc1ccccc1)CC2 | -22.1%
23 | O=C(CN1CCc2sccc2C1)Nc1nccs1 | -41.6%
24 | Cc1occc1C(=O)N1CCC2(CC1)CN(c1ccccn1)CCO2 | 14.8%
25 | C[C@]1(O)CN(CCC(N)=O)CC[C@@H]1Oc1cccc(F)c1 | 53%
26 | O=C(O)CSc1nnc(-c2cn[nH]c2)n1-c1ccccc1C(F)(F)F | 90.8%
27 | CNc1cc(CCNC(=O)CC(C)C)nc(-c2ccccn2)n1 | -27.4%
28 | Cc1cnn(C2CN(CC(=O)N(C)Cc3ccc(C)o3)C2)c1 | 34%

Row | SMILES | INHIBITION
29 | C=C(C)CN1CCC(NC(=O)NCCc2ccc(N(C)C)cc2)CC1 | 55.4%
30 | O=C(NC1CC1)[C@@H]1CCO[C@@H]2CCN(Cc3ccsc3)C[C@H]21 | 27.3%
31 | Cc1cnc(C(=O)N2CCCC(n3nc(C)nc3C)C2)cn1 (stereo not given) | 7.12%
32 | COc1ccc(CN2CC(=O)N(c3ccc(C)cc3)CC2C)cc1O (stereo not given) | 43.2%
33 | Cn1cc(C(=O)N2CCSc3ccccc32)ccc1=O | 33.8%
34 | O=C(c1ccc(Br)s1)N1CCN(Cc2ccc(OC(F)(F)F)cc2)CC1 | 79%
35 | Cc1nc(Nc2ccc(Cl)cn2)sc1C(=O)NCCCN1CCCCC1 | 52.3%
36 | CC(C)c1ccc(OCC(=O)N(C)C)cc1 | -11.2%
37 | CCN1CCN(Cc2ccnc(-c3cccnc3)n2)CC1 | 46.1%
38 | O=C(NCc1nn(-c2ccccc2)c2c1CCC2)C1CC1 | 59.55%
39 | CC(C)Oc1ccc2c(NC(=O)CNC(N)=O)nn(CC(F)(F)F)c2c1 | 29.7%
40 | CS(=O)(=O)N1CC2(CCN(C3CCCCC3)C2)Cc2ccccc21 (stereo not given) | 40.8%
41 | Cc1nnc(C2CCN(c3ccccc3)CC2)o1 | 16.5%
42 | Cc1ccc(O)c(CNC2CCCN(Cc3noc(C4CC4)n3)C2)n1 (stereo not given) | 15.3%
43 | Cc1cccc(S(=O)(=O)N2CC[C@H]3[C@H]2CCN3c2ncccn2)c1 | 5.36%
44 | O=c1[nH]nc(-c2cccs2)c2sc(N3CCOCC3)nc12 | -29.5%
45 | c1csc(CN2CCCC3(COCCN(Cc4c[nH]nn4)C3)C2)c1 (stereo not given) | 31.7%
46 | O=C(C(c1ccccc1)S(=O)(=O)c1ccccn1)N1CCCC1 (stereo not given) | 14.2%
47 | O=C(NCc1ccncc1)c1nc2c(o1)CN(C(=O)c1cccnc1)C2 | 29%
48 | O=C([C@H]1CC[C@@H]2[C@@H](CCN2C2CCCC2)O1)N1CCOCC1 | -3.26%
49 | CN(CCOc1cccc(CNS(C)(=O)=O)c1)C1CCOCC1 | 39.5%
50 | CN(C(=O)c1ccc[nH]1)C1CC(=O)N(Cc2ccccc2)C1=O (stereo not given) | 15.2%
51 | CCn1cc(CN2CCCCC2CCn2ccnc2C)cc1C#N (stereo not given) | 29.2%
52 | Cc1nc(C(C)C)sc1C(=O)NCCNc1ncccc1C#N | -29.1%
53 | CN1CCC(CCNC(=O)N2CCN(Cc3ccon3)CC2)CC1 | 23.5%
54 | CCOc1cc(=O)n2c(c1C(=O)OCc1ccc(OC)cc1)CCCC2 | 27.6%
55 | O=C(NCCc1cccc(Cl)c1)C1CCOCC1 | 27.7%
